Sm TGR inh – blocks Schistosoma mansoni thioredoxin glutathione reductase. purified TGR, DTNB reduction, TNB absorbance 405 nm. Potency, µM (titrated, usually from 114 µM), for inactives: top-dose activity change, negative = inhibition, actives largely listed as inhibitors. 3% of 360,000 active. AID 485364; also: nearly all actives have a fitted effect of over 60% in size
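First, TGR (20 nM dispensed) and NADPH were mixed with compound. Second, a 15 min room-temperature incubation followed. Third, further NADPH and then DTNB were added to start the reaction. Finally, TNB absorbance was monitored kinetically.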
LmPK inh – blocks Leishmania mexicana pyruvate kinase activity. Q27686. purified LmPK, Kinase-Glo ATP luminescence, 1 h. Potency, µM (top dose mostly 57.5 µM), inactives show top-dose activity change, negative = inhibition, actives largely listed as inhibitors. 0.37% of 290,000 active. AID 1721
Target sequence (Q27686 whole entry, looked up): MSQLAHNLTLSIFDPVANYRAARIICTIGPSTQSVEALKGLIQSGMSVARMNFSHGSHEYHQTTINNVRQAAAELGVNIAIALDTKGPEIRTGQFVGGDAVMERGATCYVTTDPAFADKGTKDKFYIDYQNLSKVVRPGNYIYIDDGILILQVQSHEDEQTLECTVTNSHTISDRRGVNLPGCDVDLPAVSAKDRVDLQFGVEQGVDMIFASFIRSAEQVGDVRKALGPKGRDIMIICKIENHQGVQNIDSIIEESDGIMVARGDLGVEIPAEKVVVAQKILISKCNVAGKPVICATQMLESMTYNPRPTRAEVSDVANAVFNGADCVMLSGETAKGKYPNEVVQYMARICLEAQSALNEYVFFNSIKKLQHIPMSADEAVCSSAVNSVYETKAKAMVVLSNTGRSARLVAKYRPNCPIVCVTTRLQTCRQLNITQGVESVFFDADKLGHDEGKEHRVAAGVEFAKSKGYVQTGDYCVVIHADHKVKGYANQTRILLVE
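Pyruvate kinase activity monitored as ATP production (luciferase luminescence). Conditions: 0.1 nM enzyme, 0.5 mM PEP, 0.1 mM ADP, 1 h, RT; normalized against uninhibited and no-enzyme wells.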
Tb PYK inh – T. brucei pyruvate kinase inhibition; Q57TT1; TbPYK enzyme, Kinase-Glo Plus ATP luminescence, 45 min; Potency, µM (doses to about 76.8 µM), for inactives: at the top dose activity, negative = inhibition, hits mostly inhibitors; 0.12% of 410,000 active; AID 624173; also: nearly all actives have a fitted effect of over 50% in size
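In this concentration-response screen, enzyme-free wells defined baseline while DMSO plates tracked drift. Each reaction combined TbPYK, substrate, compound and 130 uM ADP for 45 min at room temperature. Kinase-Glo Plus luminescence gave the signal.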
RE007 growth inh – less growth of the S. pombe RE007 Vpr strain. S. pombe RE007 Vpr strain, BacTiter-Glo ATP luminescence, 24 h. Potency, µM (highest dose often 92.2 µM), for the others: top-dose activity change, negative = less growth, usual class: inhibitors. 0.21% of 360,000 active. AID 651644; active = well fitted falling curve with a large enough effect; inconclusive = small, poorly fitted or top-dose-only effect; inactive = no such curve, though single readings can be large or run the other way; also: nearly all actives have a fitted effect of over 50% in size
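Fission yeast RE007 carrying one integrated HIV-1 vpr copy, seeded at OD 0.01 in PMG+AL medium with 23 nL pinned compound. Grown 24 h at 30 degrees; viability read by BacTiter-Glo luminescence after 5 min.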
Starred values were filed as active, the others as inactive; ? = inconclusive; . = no result shown; [ ] = dose if it differs, or a comment. Hits are enriched below; roughly 3% of the tested compounds scored in any of these assays. Unless noted, calls follow the shape of the dose curve; as a rule, active = well fitted curve in the direction sought with a large enough effect; inconclusive = small, poorly fitted or top-dose-only effect, or another doubt; inactive = no such curve, though single readings can be large; an effect the other way counts as inactive or inconclusive. % is scaled to controls: 0 for no effect and ±100 for the full control effect; potency is read from the fitted curve at half-maximal effect.

SMILES | Sm TGR inh | LmPK inh | Tb PYK inh | RE007 growth inh
O=C(Nc1ccc2oc(-c3cccnc3)nc2c1)c1ccc(Br)o1 | 28µM* | -1% | -5% | 7%
c1ccc(-c2nnc(-c3ccccc3)nn2)cc1 | 18% | ? | ? | 0%
COc1ccc(C(C(=O)NCC2CCCO2)N(C(=O)Cn2nnc3ccccc32)c2ccc(NC(C)=O)cc2)cc1 (configuration not stated) | 0% | 0% | 0% | -20%
CC(C)(C)c1ccc(C(=O)NC2=NC(c3cccc(F)c3)CC(=O)N2)cc1 (configuration not stated) | 9% | . | 3% | .
C=CCOc1ccc(C2C3=C(CCCC3=O)N(CC(=O)O)C3=C2C(=O)CCC3)cc1OCC | 45µM* | -3% | -10% | -10%
Cc1ccc(C(=O)NCC(c2ccc3c(c2)OCO3)N2CCOCC2)cc1C (configuration not stated) | 3% | . | 1% | .
COc1ccc(Oc2c(C)oc3cc(OC(=O)N(C)C)ccc3c2=O)cc1 | 22µM* | 0% | -4% | -2%
O=C(Cn1c(=O)n(Cc2ccco2)c(=O)c2sc3ccccc3c21)Nc1ccccc1C(F)(F)F | -7% | . | -13% | .
CC(C)Cc1nnc(NS(=O)(=O)c2ccc([N+](=O)[O-])cc2)s1 | ? | 40% | -21% | 1%
Cc1ccc(-c2nc3cnccn3c2Nc2ccc3c(c2)OCO3)o1 | 50µM* | -7% | -12% | 2%
CCN1C(=O)/C(=C\c2ccc(-c3ccc([N+](=O)[O-])cc3OC)o2)SC1=Nc1cccc(C(=O)O)c1 | 35µM* | -9% | -4% | -12%
CCN(CC)C(=O)c1ccc2c(c1)C1C=CCC1C(C(=O)O)N2 (configuration not stated) | 0.45µM* | -28% | ? | .
COCCOCCn1c(/C=C/c2ccccc2)nc2ccccc21 | 0% | 14µM* | -7% | ?
CN(C)c1ccc(/C=N/NC(=O)c2ccnn2C)cc1 | 5% | 8.9µM* | ? | -13%
COCCCNC(=O)c1c(NC(=O)c2nc(S(C)(=O)=O)ncc2Cl)sc2c1CCCC2 | 5.6µM* | . | 1% | .
S=c1[nH]ncn1/N=C/c1cccc(Oc2ccccc2)c1 | -5% | 10µM* | ? | -26%
O=C(Cn1ncc2c3ccccc3n(Cc3ccccc3F)c2c1=O)NCc1ccccc1Cl | -15% | . | -5% | .
COc1ccc(-n2nc(C(=O)NCC(=O)NCCCN3CC(C)CC(C)C3)c3ccccc3c2=O)cc1 (configuration not stated) | -10% | -3% | -14% | 9%
Cc1ccc(N(NC(=O)C(O)(c2ccccc2)c2ccccc2)C(=O)CCl)cc1 | 6.3µM* | 1% | 4% | 8%
Cc1ccc(C(=O)NCc2ccco2)cc1S(=O)(=O)N1CCOCC1 | -8% | -1% | -3% | 12%
C=CCOc1ccc(C2/C(=C(\O)c3ccc4c(c3)CC(C)O4)C(=O)C(=O)N2CCN2CCOCC2)cc1OCC (configuration not stated) | 40µM* | -3% | 5% | -6%
Cc1ccc(N=Nc2cc(C)ccc2N)cc1 | 0% | 14µM* | -22% | -26%
O=C(NCc1ccco1)/C(=C/c1ccccc1)NC(=O)c1ccco1 | 4% | -3% | 0% | 15%
CNC(=O)c1c(NC(=O)c2ccco2)sc2c1CCC2 | 32µM* | 3% | -9% | -16%
Cc1ccc(CNC(=O)c2cc3c(=O)n(Cc4ccco4)ccc3nc2C)cc1 | 25µM* | . | -3% | .
SMILES | Sm TGR inh | LmPK inh | Tb PYK inh | RE007 growth inh
Cc1nc(NCc2ccco2)c2c(C)c(C)sc2n1 | -11% | -1% | 35% | -12%
COc1ccc(NC(=O)[C@@H](NS(=O)(=O)c2cccc(Cl)c2)C(C)C)cc1S(=O)(=O)N1CCOCC1 | . | . | -1% | 1%
CN1C(=O)C(Cl)(Cl)C(=O)c2ccccc21 | 0% | -11% | 14µM* | -8%
CC1CC(C)CC(C)C(O)C(C#N)=CC=CCC(C2CCCC2C(=O)O)OC(=O)CC(O)C(C)C1 (configuration not stated) | . | . | -2% | 6.3µM*
COc1ccc(C(c2nnnn2CCc2ccccc2)N2CCN(C)CC2)cc1OC (configuration not stated) | 89µM* | 8% | -15% | 9%
COc1ccc(CNCCc2ccc(Cl)cc2Cl)cc1 | -6% | -1% | 1% | -5%
CC1CCC(C(=O)NNC(=O)c2cc(-c3ccco3)[nH]n2)CC1 (configuration not stated) | -5% | -8% | 1% | 5%
COC(=O)N1C(/C=C/c2ccc3c(c2)OCO3)=Cc2ccccc2C1CC(C)=O (configuration not stated) | . | -3%[11.5 µM] | . | .
COC(=O)CN1C(=O)[C@H]2[C@@H](c3ccc(C)o3)N3C(=O)CN(Cc4ccccn4)C(=O)[C@@]3(C)[C@H]2C1=O | 25µM* | -8% | -13% | 6%
CN(C)[C@@H]1C(=O)C(C(=O)NCN2CCCC2)=C(O)[C@@]2(O)C(=O)C3=C(O)c4c(O)cccc4[C@@](C)(O)C3CC12 (some centres not stated) | 7.9µM* | 3% | . | .
CC(=O)N1CCc2cc(C(=O)CN3CCN(c4ccccn4)CC3)ccc21 | 35µM* | 6% | 0% | -14%
COc1cccc(-n2cc3c(=O)n(C)c(=O)n(C)c3c2)c1 | 45µM* | 3% | -14% | -4%
Cc1ccc(C(=O)Nc2nnc(SCc3cc(=O)n4ccc(C)cc4n3)s2)cc1 | -5% | . | 2% | .
COc1ccc(OC)c(NC(=O)CSC2=Nc3ccccc3C3=NC(CC(=O)NCc4ccc5c(c4)OCO5)C(=O)N23)c1 (configuration not stated) | -2% | . | 2% | .
CC/C(=N\Nc1ccnc2cc(Cl)ccc12)c1ccc(O)cc1 | 50µM* | 2% | 3% | 3%
Cc1ccc(S(=O)(=O)N2CCCNCC2)cc1 | 16µM* | -3% | -10% | -12%
Cn1c(=O)n(C/C=C/c2ccccc2)c(=O)c2c1nc1n2CCN1c1ccc(F)cc1 | -1% | . | 6% | .
CC(C)C(NC(=O)/C(=C/c1ccco1)NC(=O)c1ccc(Br)o1)C(=O)O (configuration not stated) | 35µM* | 14% | 1% | 2%
CCC1(CCC(C)C)C(=O)NC(=O)NC1=O | . | . | 0%[157 µM] | .
COc1cccc(C(=O)Nc2cccc(-c3cn4ccsc4n3)c2)c1OC | 1% | . | -7% | .
COc1ccc(S(=O)(=O)N(C)C(C)CCc2ccco2)cc1 (configuration not stated) | 20µM* | 5% | -9% | -10%
O=[N+]([O-])c1cc([As](=O)(O)c2ccc(O)c([N+](=O)[O-])c2)ccc1O | 14µM* | 17% | 33% | 5%
COc1ccccc1N1CCN(C(c2ccccc2)c2nnnn2CCc2ccccc2)CC1 (configuration not stated) | -9% | 1% | 0% | 7%
CCOc1ccc(NCC(=O)N/N=C/C=C/c2ccccc2)cc1 | -4% | -6% | 2% | -12%
C=CS(=O)(=O)O | . | . | -7% | .
Cc1ccc(C)c(S(=O)(=O)N2CCN(C(=O)[C@H](Cc3ccccc3)NC(=O)c3ccco3)CC2)c1 | . | . | 6% | 2%
Cc1cc(NCCCCO)n2c(nc3ccccc32)c1C#N | -7% | 0% | 1% | 2%
O=C(CC(Nc1ccccc1Cl)C(=O)O)c1ccccc1 (configuration not stated) | . | 6% | -15% | -10%
O=C(O)c1cc(-c2ccco2)[nH]n1 | 50µM* | 8% | -15% | -4%
CCn1c2ccccc2c2c3ncc4cccn4c3ccc21 | 28µM* | 3% | -6% | -23%
